Assay [1] is described as follows: P. berghei load reduction in hepatocytes – cell-based, HepG2, luciferase luminescence, HepG2 viability, primary screen (AID 624349; in the data active means parasite load remaining mostly below about 12%, no sharp cut-off; inactive means mostly above about 10%;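 further: 100% = mean of DMSO negative control wells on the same plate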). As to conditions: P. berghei liver stage in HepG2, luciferase luminescence, concentration not given here; parasite load remaining: stronger effect = lower value; viability: measured here: HepG2 viability without parasites.
Assay [2] can be described thus: signal quenchers or enhancers, Cy5 substrate/SSB – biochemical, NIH Clinical Collection, E. coli SSB, artefact control for HCV NS3 helicase inhibitor project (AID 743268; call rule not given here). As to conditions: Cy5-oligo bound E. coli SSB, fluorescence interference.
In assay [3] the test system is Hepatitis C virus NS3 helicase. As to the kind of experiment: blockers of NS3h binding to DNA – biochemical, fluorescence polarization, NIH Clinical Collection, primary screen (AID 743270; call rule not given here). As to conditions: NS3 helicase binding to Cy5-dT15 DNA, stronger effect = higher value, concentration not given here. Background: In fluorescence polarisation assays a small probe gives low polarisation when free and higher when bound to something large.

Assay [4] addresses Single-stranded DNA-binding protein (Escherichia coli (strain K12)) (UniProt P0AGE0). The assay is described as follows: SSB-ssDNA binding inhibitors – biochemical, fluorescence polarization, NIH Clinical Collection, counter-screen for HCV NS3 helicase inhibitor project (AID 743271; in the data active means inhibition above about 28%). As to conditions: E. coli SSB-DNA binding, stronger effect = higher value, concentration not given here.
The nature of assay [5]: compounds distorting NS3 helicase fluorescence signal – biochemical, NIH Clinical Collection, artefact control for HCV NS3 helicase inhibitor project (AID 743272; call rule not given here;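 further: HCV NS3 helicase with a Cy5 labelled single stranded DNA probe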). The settings on record: fluorescence interference counterscreen, HCV NS3 helicase assay; stronger effect = lower value. A general note: Counterscreens check selectivity or assay interference.
A short description of assay [6]: modulation of C. elegans fzo-1 (AID 1259413; call rule not given here;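 further: fzo-1 mutant C. elegans worms in liquid wells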). As to conditions: C. elegans fzo-1 modulator screen, mean read-out; stronger effect = higher value.
For assay [7], the system named is F380Y. The assay is described as follows: BK channel mutant inhibitors and activators – cell-based, U2OS BacMam, thallium flux, beta subunits, selectivity assay, profiling panel (AID 1259406).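 Further: initial slope of Thallos dye fluorescence rise after thallium is added; log ratio against the mean of 0.3% DMSO vehicle wells on the same plate.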 The settings on record: U2OS BacMam BK variants, at 30 µM.
In assay [8] the test system is F380Y/beta1. The assay is described as above. As to conditions: U2OS BacMam BK variants, at 30 µM.
Assay [9] concerns F380Y/beta2Delta. The description is as above. The settings on record: U2OS BacMam BK variants, at 30 µM.
For assay [10], the system named is F380Y/beta4. Described as above. As to conditions: U2OS BacMam BK variants, at 30 µM.
Assay [11] has as its target Calcium-activated potassium channel subunit alpha-1 (Homo sapiens) + Leucine-rich repeat-containing protein 26 (Homo sapiens) (UniProt Q12791+Q2I0M4). Described as above. As to conditions: U2OS BacMam BK variants, F380Y/Slo1WT/gamma1, at 30 µM.
In assay [12] the test system is R275C. The assay is described as above. The settings on record: U2OS BacMam BK variants, at 30 µM.
In assay [13] the test system is R275C/beta1. Described as above. As to conditions: U2OS BacMam BK variants, at 30 µM.
The subject of assay [14] is R275C/beta2Delta. The description is as above. The settings on record: U2OS BacMam BK variants, at 30 µM.
In assay [15] the test system is R275C/beta4. The description is as above. The settings on record: U2OS BacMam BK variants, at 30 µM.
In assay [16] the test system is R275C/Slo1WT/beta2. Described as above. The settings on record: U2OS BacMam BK variants, at 30 µM.
A short description of assay [17]: viability loss with induced miR-34 in A549 – imaging, A549 dox-inducible miR-34, nuclei and caspase counts, primary screen (AID 1347080;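 active means compounds whose cell count with miR-34 switched on is under 0.7 times the count with it off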). As to conditions: A549 miR-34 inducible, Hoechst nuclei count, 48 h.
The nature of assay [18]: galactose survival enhancers in mitochondrial complex I cybrids – cell-based, galactose medium, ATP luminescence, primary screen (AID 1645843;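 active means z-score of at least 1.8 in each of two replicates, scored against plate mean and spread of sample wells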;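 further: positive z means more ATP and so rescue of galactose-driven cybrid death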). The settings on record: complex I mutant cybrid cells, 72 h, stronger effect = higher value.
The test system of assay [19] is Neuropilin-2 / VEGF-C interaction (human). The assay is described as follows: small molecules blocking Neuropilin-2/VEGF-C interaction – biochemical, microplate binding format, z-score (AID 743281; call rule not given here). As to conditions: microplate NRP2/VEGF-C binding assay; stronger effect = lower value.

This note sets out measurements from PubChem BioAssay.

Activity calls are given as the source filed them.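 How the source made its calls, unless noted: active means thallium flux through the channel raised or lowered by more than 3 SD from vehicle-only wells, actives on both sides; inactive means the rest.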

Chain of Calcium-activated potassium channel subunit alpha-1 (Homo sapiens) + Leucine-rich repeat-containing protein 26 (Homo sapiens) (Q2I0M4 whole entry, looked up, one chain of several): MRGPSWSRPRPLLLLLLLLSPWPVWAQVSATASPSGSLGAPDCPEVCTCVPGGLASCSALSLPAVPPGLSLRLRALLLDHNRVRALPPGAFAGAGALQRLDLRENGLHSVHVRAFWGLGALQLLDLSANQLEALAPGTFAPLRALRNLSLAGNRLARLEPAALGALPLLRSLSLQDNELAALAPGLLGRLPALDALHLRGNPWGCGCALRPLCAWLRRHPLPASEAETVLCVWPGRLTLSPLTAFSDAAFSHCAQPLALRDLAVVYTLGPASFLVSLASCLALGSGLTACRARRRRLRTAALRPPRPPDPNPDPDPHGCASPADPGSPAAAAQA

`CCC[C@@H]1C[C@@H](C(=O)N[C@H]([C@@H](C)O)[C@H]2O[C@H](SC)[C@H](O)[C@@H](O)C2O)N(C)C1` (stereo partly specified): the parasite load remaining in assay [1] is 97.8% (inactive). This molecule returned a viability in assay [1] of 91%. In addition, the fluorescence ratio in assay [2] was 0.98 (inactive); in assay [5], 1.03 (inactive). Moreover, the results for the inhibition in assay [3] and in assay [4] were -5% (inactive) and -3.53% (inactive), respectively. For the same molecule, the mean signal in assay [6] is 237 (inactive). Moreover, the log fold change Tl+ flux is 0.0293 (inactive) in assay [7]; -0.0324 (inactive) in [8]; 0.0245 (inactive) in assay [9]; 0.0251 (inactive) in [10]; 0.0541 (inactive) in [11]; -0.0022 (inactive) in assay [12]. The log fold change Tl+ flux in assay [13] is -0.0579 (inactive); in assay [14], -0.0468 (inactive); in assay [15], -0.0617 (inactive); in assay [16], -0.0428 (inactive).
For `CN(C)S(=O)(=O)c1ccc2c(c1)/C(=C\CCN1CCNCC1)c1ccccc1S2`, in [1], the parasite load remaining was -2.22% (inactive). In [1], this molecule returned a viability of 1.35%. Further, the fluorescence ratio in assay [2] was 1.07 (inactive); in assay [5], 0.96 (inactive). Besides, the inhibition is -0.45% (inactive) in assay [3] and 1.81% (inactive) in [4]. Also, the fold change is 0.93 (inactive) in assay [17] (stronger effect = lower value, cell number ratio, induced over uninduced) and 1.32 in [17] (measured here: relative caspase fold change +Dox/-Dox). The cell count in assay [17] (measured here: total cells with miR-34 induction, stronger effect = lower value) was found to be 9850; in [17] (measured here: total cells without miR-34 induction), 10600. The z-score in assay [18] was -0.06 (inactive). In addition, the log fold change Tl+ flux was -0.0239 (inactive) in assay [7]; -0.0463 (inactive) in [8]; -0.0723 (inactive) in assay [9]; -0.0323 (inactive) in assay [10]; -0.0624 (inactive) in [11]; -0.0283 (inactive) in assay [12]. For the same molecule, the log fold change Tl+ flux in assay [13] is 0.0522 (inactive); in assay [14], 0.019 (inactive); in assay [15] it was 0.0353 (inactive); in [16], 0.0468 (inactive).
Consider `O=c1cnn([C@@H]2O[C@H](CO)[C@@H](O)[C@H]2O)c(=O)[nH]1`, for which, in [1], the parasite load remaining is 51.8% (inactive). The viability in assay [1] was 79.3%. Also, the fluorescence ratio was 0.94 (inactive) in [2] and 0.89 (inactive) in [5]. The values for the inhibition in assay [3] and in assay [4] were -2.84% (inactive) and -1.97% (inactive), respectively. Also, the z-score in [19] is -0.659 (inactive). Besides, the mean signal in assay [6] is 301 (inactive). For the same molecule, the log fold change Tl+ flux is -0.0103 (inactive) in assay [7]; 0.0132 (inactive) in assay [8]; -0.027 (inactive) in assay [9]; 0.00308 (inactive) in assay [10]; -0.026 (inactive) in [11]; 0.00432 (inactive) in [12]. Besides, the log fold change Tl+ flux is -0.00973 (inactive) in assay [13], -0.0295 (inactive) in assay [14], -0.0439 (inactive) in assay [15] and -0.0257 (inactive) in [16].

Usually viability stands for the share of living cells, or the viability signal relative to a control. As usually defined, the inhibition is the relative decrease from the control value, in per cent.
